GRIN3A LBD mod: binders of NR3A ligand-binding domain, primary screen, biophysical, differential scanning fluorimetry, uHTS. NR3A LBD differential scanning fluorimetry, Tm shift; 0% = protein alone, 100% = glycine-bound protein. AID 1259313, 2017. Glutamate receptor ionotropic, NMDA 3A (GRIN3A) ligand-binding domain. Tm shift relative to glycine control, % at 25 µM. 340,000 compounds, 2.5% hits;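 active = melting temperature shift of at least 10% of the positive control shift, at one fixed dose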
esBAF inh: Bmi1 luciferase reporter increase in mESCs, primary screen, esBAF inhibitor project, mouse ES cells, Bmi1 luciferase knock-in, single point | 350,000 compounds, 2% hits | reporter increase, % at 12.5 µM | 24 h; 100% = twice the neutral-well signal; in the data active = activation above about 40%; inconclusive = no clear call, values can overlap the other calls;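 also: 0% = median of the plate's neutral control wells and 100% = double that signal; a rise in the Bmi1 reporter signal indicates esBAF inhibition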
SKN-1 inh: suppressors of acrylamide-induced Pgst-4::GFP reporter in worms, primary screen, SKN-1 inhibitor project, whole organism, uHTS, GFP/RFP fluorescence ratio, strain VP596; AID 624304, 2012; C. elegans VP596 Pgst-4::GFP/RFP ratio, 24 h; 360,000 compounds, 0.49% hits; inhibition, % at 21.8 µM;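 active = interference check ratio from 0.5 to 1.5 plus GFP to RFP signal ratio inhibition reaching or exceeding a fixed threshold, cut at about 30% in these data, passing the limit was not always enough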
SMARCA2 activ: SMARCA2 (BRM) function activators, primary screen, cell-based, luminescence, high throughput | activation, % at 9.1 µM | MG213 cells, MMTV-luciferase reporter, dexamethasone, overnight | 370,000 compounds, 1% hits; in the data active = activation above about 7.8%;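 also: 0% = vehicle wells and 100% = reference activator wells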
Vif imaging: HIV Vif self-association inhibitors, primary screen, imaging, HEK293T, single point | inhibition, % at 7.49 µM | 340,000 compounds, 0.35% hits | HEK293T cells, Vif self-association by quenched fluorescence, 24 h; in the data active = inhibition above about 50%, passing the limit was not always enough; inconclusive = no clear call, values can overlap the other calls; inactive = below about 31%
NadD inh: inhibitors of S. aureus NadD, primary screen, biochemical, colorimetric, uHTS; Nicotinate-nucleotide adenylyltransferase NadD (Staphylococcus aureus N315); purified NadD enzyme, colorimetric absorbance read-out; inhibition, % at 20 µM; 360,000 compounds, 0.78% hits; in the data active = inhibition above about 26%
Numbers without * were called inactive; i = inactive; ? = inconclusive; . = no result given. The list is not random: actives were taken first. Their share in the collection is about 5.2%.

SMILES	GRIN3A LBD mod	esBAF inh	SKN-1 inh	SMARCA2 activ	Vif imaging	NadD inh
CC(=O)N1[C@H](C(=O)Nc2ccccc2)[C@@H](CO)[C@@H]2Cn3c(ccc(C4=CCCC4)c3=O)[C@@H]21	.	-8	.	.	.	.
COc1ccc(C(=O)Cc2nnc(C)s2)c(OC)c1	6	.	-2	3	1	0
O=C1NC(=Nc2cccc(O)c2)S/C1=C\c1cccnc1	8	.	-12	7.9*	1	3
CC(=O)c1ccc(OCc2cc(C(=O)N(C)C(C)c3nccs3)no2)cc1 (stereo not given)	-1	54*	12	-1	-5	0
O=C1/C(=C\c2cccc(O)c2O)SC(=S)N1Cc1ccccc1	38*	-6	7	-4	-5	3
c1ccc(CSc2ncnc3c2oc2ccccc23)cc1	6	.	-4	-2	5	-6
O=C(CSc1nnc(SCc2ccccc2Cl)s1)N/N=C/c1c[nH]c2ccccc12	26*	.	19	-2	1	-4
COc1ccc(Nc2nc(-c3ccc(OC)cc3)c(CCC(=O)O)s2)cc1	0	-7	-10	-4	-12	-3
COc1cccc(/C=C/C(=O)c2ccc[nH]2)c1	-14	60*	12	2	11	-2
Cn1c(-c2c(N)n(C3CCCC3)c3nc4ccccc4nc23)nc2ccccc21	9	-18	9	-1	i	20
O=[N+]([O-])c1cccc(-c2ccn[nH]2)c1	2	.	6	-1	-2	-4
CO[C@H]1CN(C)C(=O)c2ccc(NC(=O)NC(C)C)cc2OC[C@H](C)N(C(=O)NC(C)C)C[C@H]1C	.	2	.	.	.	.
Cc1noc(C)c1NC(=O)N(C)C[C@H]1OCCCC[C@@H](C)Oc2ccc(NC(=O)Nc3ccccc3)cc2C(=O)N([C@@H](C)CO)C[C@H]1C	.	-8	.	.	.	.
N#Cc1c2n(c3c(=S)nc[nH]c13)CCCCC2	-2	.	13	0	-2	-1
NS(=O)(=O)c1ccc2nc(NC(=O)Nc3ccc(F)cc3)sc2c1	23*	17	25	2	6	-4
CC1CCCN(C(=O)c2ccc(-c3ccccc3Cl)o2)C1 (stereo not given)	-2	77*	14	3	-3	3
Cc1ccc(-c2ccc(/C=C/C(=O)c3ccccc3)o2)cc1	-10	.	3	0	7	6
CCCOc1ccc2c(c1)C(=NN=C(N)N)c1cc(OCCC)ccc1-2	34*	-1	-5	-2	-12	11
CO[C@@H]1CN(C)C(=O)c2ccc(NC(=O)Nc3ccccc3F)cc2OC[C@H](C)N(C(C)=O)C[C@@H]1C	.	0	.	.	.	.
CN(C(=O)c1cc(-c2ccc3c(c2)OCO3)on1)c1ccccc1	0	68*	4	1	3	-11
O=C(CCn1c(=S)[nH]c2ccccc2c1=O)Nc1cccc(Cl)c1	2	-4	-2	-2	-7	-8
Cc1nn(Cc2ccccc2)c(Cl)c1C(=O)OCC(=O)NC(=O)NC12CC3CC(CC(C3)C1)C2	17*	.	-2	1	5	7
CC1=CC(C)C(COC(=O)CN2CCCCC2)C(C)C1 (stereo not given)	11*	.	4	1	-3	-1
CC(=O)Nc1ccc(NC(=O)c2cccc(-c3cc4ccccc4oc3=O)c2)cc1	-4	66*	-3	3	5	3
Cn1c2ccccc2c2nnc(NN)nc21	-2	5	-9	-3	0	3
Cc1cc2ccccc2n1CCNC(=O)C1CC1	2	-6	47*	1	-7	6
O=C(O)c1cncc(C#CCC2CCCCC2)c1	2	61*	0	4	-12	-4

Source: PubChem BioAssay
